PubChem BioAssay AID1159580 (chemical genetic matrix, 2015)
Screen size: about 5,500 compounds; about 2,000 (36%) were called active. Not shown: some 18% with an inconclusive outcome. The list shows a part of the results. Unmarked numbers belong to inactive results. Rule as the data show it: active = normalized growth mostly below about 0.91 (no sharp cut-off); inconclusive = no clear call, values can overlap the other calls; inactive = mostly above about 0.92.

Assay: chemical genetic growth profiling, strain panel (AID 1159580);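 also: tested at 20 µM; growth read once vehicle control cultures reached saturation at 30 °C; 1 = growth at the plate median or of vehicle wells; lower values mean less growth of the strain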
Details: S. cerevisiae deletion strains, growth OD

Question: With `CCC(=O)NCC[C@@H]1CCc2ccc3c(c21)CCO3` as the molecule, how does the normalized growth (locus YAL021C, strain ccr4, active compounds read low) read?
Answer: 1.03

Question: And the normalized growth (locus YAL026C, strain drs2, active compounds read low)?
Answer: 1.01

Question: And the normalized growth (locus YAL030W, strain snc1, active compounds read low)?
Answer: 1.01

Question: What about the normalized growth (locus YBL061C, strain skt5, active compounds read low) of the same molecule?
Answer: 1.02

Question: And the normalized growth (locus YBR009C, strain hhf1, active compounds read low)?
Answer: 0.987

Question: What about the normalized growth (locus YBR023C, strain chs3, active compounds read low) of the same molecule?
Answer: 1.02

Question: And the normalized growth (locus YBR171W, strain sec66, active compounds read low)?
Answer: 1

Question: And the normalized growth (locus YBR231C, strain swc5, active compounds read low)?
Answer: 0.993

Question: What about the normalized growth (locus YBR279W, strain paf1, active compounds read low) of the same molecule?
Answer: 1.02

Question: What about the normalized growth (locus YCL011C, strain gbp2, active compounds read low) of the same molecule?
Answer: 1

Question: What about the normalized growth (locus YCL016C, strain dcc1, active compounds read low) of the same molecule?
Answer: 1.04

Question: What about the normalized growth (locus YCL061C, strain MRC1, active compounds read low) of the same molecule?
Answer: 0.988

Question: What about the normalized growth (locus YCL069W, strain vba3, active compounds read low) of the same molecule?
Answer: 1

Question: And the normalized growth (locus YCR088W, strain abp1, active compounds read low)?
Answer: 1.01

Question: And the normalized growth (locus YDL005C, strain med2, active compounds read low)?
Answer: 0.995

Question: And the normalized growth (locus YDL040C, strain nat1, active compounds read low)?
Answer: 1

Question: What about the normalized growth (locus YDR001C, strain nth1, active compounds read low) of the same molecule?
Answer: 1

Question: And the normalized growth (locus YDR069C, strain doa4, active compounds read low)?
Answer: 0.982

Question: What about the normalized growth (locus YDR137W, strain rgp1, active compounds read low) of the same molecule?
Answer: 1.04

Question: And the normalized growth (locus YDR159W, strain sac3, active compounds read low)?
Answer: 0.924

Question: What about the normalized growth (locus YDR195W, strain ref2) of the same molecule?
Answer: 1.01

Question: And the normalized growth (locus YDR297W, strain sur2, active compounds read low)?
Answer: 0.989

Question: What about the normalized growth (locus YDR334W, strain swr1, active compounds read low) of the same molecule?
Answer: 1

Question: And the normalized growth (locus YDR335W, strain msn5, active compounds read low)?
Answer: 0.998

Question: What about the normalized growth (locus YDR392W, strain spt3, active compounds read low) of the same molecule?
Answer: 0.988

Question: What about the normalized growth (locus YEL003W, strain gim4, active compounds read low) of the same molecule?
Answer: 0.972

Question: What about the normalized growth (locus YEL037C, strain rad23, active compounds read low) of the same molecule?
Answer: 1.01

Question: What about the normalized growth (locus YEL061C, strain CIN8 (second series), active compounds read low) of the same molecule?
Answer: 0.991

Question: What about the normalized growth (locus YER015W, strain faa2, active compounds read low) of the same molecule?
Answer: 1

Question: And the normalized growth (locus YER016W, strain bim1, active compounds read low)?
Answer: 1.02

Question: And the normalized growth (locus YER111C, strain swi4, active compounds read low)?
Answer: 1.03

Question: And the normalized growth (locus YER155C, strain BEM2 (second series), active compounds read low)?
Answer: 1.06

Question: What about the normalized growth (locus YFR010W, strain ubp6, active compounds read low) of the same molecule?
Answer: 0.953

Question: And the normalized growth (locus YGL167C, strain pmr1, active compounds read low)?
Answer: 1

Question: And the normalized growth (locus YGL173C, strain kem1, active compounds read low)?
Answer: 0.978

Question: What about the normalized growth (locus YGL227W, strain vid30, active compounds read low) of the same molecule?
Answer: 1.01

Question: What about the normalized growth (locus YGL240W, strain doc1, active compounds read low) of the same molecule?
Answer: 1.01

Question: What about the normalized growth (locus YGL253W, strain hxk2, active compounds read low) of the same molecule?
Answer: 0.972

Question: What about the normalized growth (locus YHR013C, strain ard1, active compounds read low) of the same molecule?
Answer: 1.02

Question: And the normalized growth (locus YHR027C, strain rpn1, active compounds read low)?
Answer: 0.998

Question: What about the normalized growth (locus YHR030C, strain SLT2, active compounds read low) of the same molecule?
Answer: 0.947

Question: And the normalized growth (locus YHR079C, strain IRE1, active compounds read low)?
Answer: 0.953

Question: And the normalized growth (locus YHR142W, strain chs7, active compounds read low)?
Answer: 0.989

Question: What about the normalized growth (locus YJL092W, strain hpr5, active compounds read low) of the same molecule?
Answer: 1.01

Question: What about the normalized growth (locus YJL095W, strain BCK1 (second series), active compounds read low) of the same molecule?
Answer: 1.01

Question: What about the normalized growth (locus YJL095W, strain BCK1, active compounds read low) of the same molecule?
Answer: 0.981

Question: What about the normalized growth (locus YJL115W, strain asf1, active compounds read low) of the same molecule?
Answer: 1.02

Question: What about the normalized growth (locus YJL129C, strain trk1, active compounds read low) of the same molecule?
Answer: 1

Question: And the normalized growth (locus YJL154C, strain vps35, active compounds read low)?
Answer: 1.01

Question: And the normalized growth (locus YJL164C, strain tpk1, active compounds read low)?
Answer: 0.968

Question: What about the normalized growth (locus YJL166W, strain qcr8, active compounds read low) of the same molecule?
Answer: 0.98

Question: What about the normalized growth (locus YJL187C, strain SWE1, active compounds read low) of the same molecule?
Answer: 1.01

Question: And the normalized growth (locus YJR066W, strain TOR1, active compounds read low)?
Answer: 0.936

Question: And the normalized growth (locus YKL160W, strain elf1, active compounds read low)?
Answer: 1.05

Question: What about the normalized growth (locus YKR026C, strain gcn3, active compounds read low) of the same molecule?
Answer: 1.01

Question: What about the normalized growth (locus YKR091W, strain srl3, active compounds read low) of the same molecule?
Answer: 1

Question: What about the normalized growth (locus YLL001W, strain dnm1, active compounds read low) of the same molecule?
Answer: 0.952

Question: And the normalized growth (locus YLL026W, active compounds read low)?
Answer: 1

Question: And the normalized growth (locus YLL041C, strain sdh2, active compounds read low)?
Answer: 0.997

Question: What about the normalized growth (locus YLR027C, strain aat2, active compounds read low) of the same molecule?
Answer: 0.999

Question: And the normalized growth (locus YLR113W, strain HOG1, active compounds read low)?
Answer: 0.95

Question: What about the normalized growth (locus YLR221C, strain rsa3, active compounds read low) of the same molecule?
Answer: 0.953

Question: What about the normalized growth (locus YLR258W, strain gsy2, active compounds read low) of the same molecule?
Answer: 1.02

Question: What about the normalized growth (locus YLR262C, strain YPT6 (second series), active compounds read low) of the same molecule?
Answer: 1.01

Question: And the normalized growth (locus YLR320W, strain mms22, active compounds read low)?
Answer: 0.975

Question: What about the normalized growth (locus YLR342W, strain FKS1, active compounds read low) of the same molecule?
Answer: 1

Question: What about the normalized growth (locus YLR357W, strain rsc2, active compounds read low) of the same molecule?
Answer: 1.02

Question: And the normalized growth (locus YLR370C, strain arc18, active compounds read low)?
Answer: 1

Question: What about the normalized growth (locus YLR384C, strain iki3, active compounds read low) of the same molecule?
Answer: 1.01

Question: And the normalized growth (locus YML120C, strain ndi1, active compounds read low)?
Answer: 0.963

Question: And the normalized growth (locus YMR058W, strain fet3, active compounds read low)?
Answer: 1.01

Question: What about the normalized growth (locus YMR125W, strain sto1, active compounds read low) of the same molecule?
Answer: 1

Question: What about the normalized growth (locus YMR129W, active compounds read low) of the same molecule?
Answer: 0.985

Question: What about the normalized growth (locus YMR205C, strain PFK2, active compounds read low) of the same molecule?
Answer: 1

Question: What about the normalized growth (locus YMR231W, strain pep5, active compounds read low) of the same molecule?
Answer: 1

Question: What about the normalized growth (locus YNL071W, strain lat1, active compounds read low) of the same molecule?
Answer: 1.01

Question: And the normalized growth (locus YNL183C, strain NPR1, active compounds read low)?
Answer: 0.904

Question: And the normalized growth (locus YNL209W, strain ssb2, active compounds read low)?
Answer: 1.01

Question: What about the normalized growth (locus YNL248C, strain rpa49, active compounds read low) of the same molecule?
Answer: 1.01

Question: And the normalized growth (locus YNL322C, strain KRE1 (second series), active compounds read low)?
Answer: 1.02

Question: And the normalized growth (locus YNR049C, strain mso1, active compounds read low)?
Answer: 1

Question: What about the normalized growth (locus YOR001W, strain rrp6, active compounds read low) of the same molecule?
Answer: 0.929

Question: And the normalized growth (locus YOR070C, strain gyp1, active compounds read low)?
Answer: 1.02

Question: And the normalized growth (locus YOR080W, strain dia2, active compounds read low)?
Answer: 1.01

Question: And the normalized growth (locus YOR083W, strain WHI5, active compounds read low)?
Answer: 0.966

Question: What about the normalized growth (locus YOR106W, strain vam3, active compounds read low) of the same molecule?
Answer: 1

Question: And the normalized growth (locus YOR231W, strain MKK1, active compounds read low)?
Answer: 0.969

Question: And the normalized growth (locus YOR265W, strain rbl2, active compounds read low)?
Answer: 1

Question: And the normalized growth (locus YOR270C, strain vph1, active compounds read low)?
Answer: 0.771 (active)

Question: What about the normalized growth (locus YOR290C, strain snf2, active compounds read low) of the same molecule?
Answer: 1.01

Question: What about the normalized growth (locus YPL051W, strain arl3, active compounds read low) of the same molecule?
Answer: 1.06

Question: And the normalized growth (locus YPL078C, strain atp4, active compounds read low)?
Answer: 1.03

Question: What about the normalized growth (locus YPL106C, strain sse1, active compounds read low) of the same molecule?
Answer: 1.04

Question: And the normalized growth (locus YPL240C, strain hsp82, active compounds read low)?
Answer: 1.01

Question: And the normalized growth (locus YPL256C, strain CLN2, active compounds read low)?
Answer: 0.942
